# Assay outcomes as filed in PubChem.
# Rows were chosen to be rich in hits. Some 14% of all compounds tested hit in one or more screens of this group.
# USP8 inh – inhibitors of human USP8 deubiquitinase | purified USP8, Ub-rhodamine cleavage fluorescence, 30 min | 4.2% of 47,000 active | inhibition, % at 20 µM | Ubiquitin carboxyl-terminal hydrolase 8 (Homo sapiens), P40818
# USP30 inh – inhibitors of human USP30 deubiquitinase. Ubiquitin carboxyl-terminal hydrolase 30 (Homo sapiens), Q70CQ3. 5.3% of 47,000 active. AID 1645860, 2021. purified USP30, Ub-rhodamine cleavage fluorescence. inhibition, % at 25 µM
# USP17 block – inhibitors of human USP17 deubiquitinase | 6.5% of 47,000 active | purified USP17, Ub-rhodamine cleavage fluorescence, 3 h | Ubiquitin carboxyl-terminal hydrolase 17-like protein 5 (Homo sapiens), A8MUK1 | inhibition, % at 50 µM
# Target sequence (A8MUK1 whole entry, looked up): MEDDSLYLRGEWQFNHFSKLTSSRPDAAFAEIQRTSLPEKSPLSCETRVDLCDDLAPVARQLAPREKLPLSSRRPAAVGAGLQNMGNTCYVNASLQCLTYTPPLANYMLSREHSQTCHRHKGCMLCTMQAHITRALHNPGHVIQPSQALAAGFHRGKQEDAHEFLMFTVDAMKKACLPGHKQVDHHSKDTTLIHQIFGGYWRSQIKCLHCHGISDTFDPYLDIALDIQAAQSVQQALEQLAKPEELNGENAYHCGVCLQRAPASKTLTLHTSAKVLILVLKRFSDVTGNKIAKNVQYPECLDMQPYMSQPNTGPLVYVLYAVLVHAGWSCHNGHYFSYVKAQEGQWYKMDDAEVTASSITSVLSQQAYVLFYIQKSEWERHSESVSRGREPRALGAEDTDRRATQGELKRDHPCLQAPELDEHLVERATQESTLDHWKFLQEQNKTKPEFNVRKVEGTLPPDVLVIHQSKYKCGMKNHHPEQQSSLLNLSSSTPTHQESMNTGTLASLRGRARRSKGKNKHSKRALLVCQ
# USP28 block – inhibitors of human USP28 deubiquitinase | purified USP28, Ub-rhodamine cleavage fluorescence, 30 min | inhibition, % at 25 µM | 3% of 47,000 active
# USP10 inh – inhibitors of human USP10 deubiquitinase. Ubiquitin carboxyl-terminal hydrolase 10 (Homo sapiens), Q14694. purified USP10, Ub-rhodamine fluorescence, 60 min. inhibition, % at 20 µM. 1.1% of 47,000 active. AID 1645856, 2021
# Active calls of the source: *; i = inactive; . = not tested or not shown. Rule as the data show it: active = inhibition above about 30%; inactive = the rest.
SMILES,USP8 inh,USP30 inh,USP17 block,USP28 block,USP10 inh
Cc1ccc(C(=O)N2CCCC3(C2)Nc2cccnc2NC3=NC2CCCC2)s1 (centres undefined),-168.7,i,-192.5,-225.0,-3.9
CN1[C@@H](CCC(=O)N2CC[C@@H](O)C2)CNC(=O)[C@@H]2[C@H]1CCN2C1CCCCC1,-6.5,-19.7,-7.0,-10.3,-3.5
CC(C1CC1)n1nccc1NC(=O)c1cccnc1SC(F)F (centres undefined),7.8,1.2,-6.3,-1.6,-1.0
Cc1cccc(-n2cnc(C(=O)N3CCCN(c4cc(-c5cccc6cccnc56)ncn4)CC3)c2)n1,24.8,6.6,4.8,15.2,-3.1
Cc1[nH]c2ccccc2c1CCNC(=O)c1cc2cc(Cl)ccc2oc1=O,56.0*,1.9,22.8,8.5,-3.2
Brc1ccc(C2=CC(c3cccs3)n3c(nc4ccccc43)N2)s1 (centres undefined),41.6*,-279.3,-14.7,-53.4,-2.9
COc1ccc(CC(=O)N2CC(=O)Nc3ccc(C)cc3C2c2ccc(F)cc2)cc1OC (centres undefined),17.9,16.6,.,2.6,-1.7
CC(C)OCCCNc1nnc(-c2nc(C3CC3)no2)c2ccccc12,5.3,16.0,0.1,2.8,8.3
CC(C)(C)C(=O)N1CCC(c2cncc(-c3ccccc3C(=O)O)n2)CC1,13.8,18.1,8.0,7.8,-1.2
CCOC(=O)c1sc2nc(C)nc(NCc3ccccn3)c2c1C,4.8,30.5*,10.7,5.2,-0.6
CCOC(=O)c1nc(Nc2ccc(OC)c(Cl)c2)c2ccccc2n1,-1.7,49.4*,74.5*,16.6,-3.2
Nc1c(-c2nc(-c3ccccc3)cs2)nnn1-c1ccccc1,2.9,.,7.6,.,1.4
Cc1cc(C)cc(NC(=O)c2c(C)oc3nc[nH]c(=O)c23)c1,8.7,-8.6,33.4*,4.5,16.1
Cc1cccc(-c2noc(-c3nn(-c4cccc(C)c4)ccc3=O)n2)c1,5.3,-14.2,10.3,-3.6,4.5
O=C(c1c(F)cccc1F)N1CCC(c2nc3c(nnn3Cc3ccc(F)cc3)c(=O)[nH]2)CC1,5.2,3.4,-6.2,-0.6,7.3
COc1ccccc1-c1nc(-c2nnn(Cc3ccc(C)cc3)c2C)no1,4.9,30.4*,4.0,71.9*,12.6
COc1ccc(C2C(C(=O)NCc3ccccc3)=C(C)Nc3ncnn32)cc1 (centres undefined),0.0,-4.7,-15.4,-7.9,0.8
Cc1cc(NC(=O)CSc2nccn2-c2ccc(F)cc2)no1,-2.0,12.8,1.0,4.9,0.1
CCC(=O)N1c2ccccc2NC2=C(C(=O)CC(c3ccco3)C2)C1c1ccc(OC)c(OC)c1 (centres undefined),-0.4,-15.0,0.1,2.7,0.2
CCOc1ccccc1NC(=O)CCC(=O)Nc1ccc2nc(N3CCN(C)CC3)cc(C)c2c1,-2.4,0.0,-20.4,-7.6,-0.8
COc1ccc(NC(=O)CNC(=O)c2ccc3nc(-n4cccc4)sc3c2)cc1,82.5*,-44.8,30.9*,16.5,27.8
COc1ccc([N+](=O)[O-])cc1NC(=O)C(C)OC(=O)CSc1ccc2ccccc2c1 (centres undefined),-84.5,14.4,0.2,13.3,3.1
Cc1ccc(NC(=O)CC(C)CC(=O)Nc2ccc(C(C)C)cc2)cc1Cl (centres undefined),31.2*,25.8,.,10.6,6.7
CCc1cc(C(=O)c2ccc(OC)cc2)c(NC(=O)CCC(=O)O)s1,1.2,30.6*,28.9,7.8,5.8
CCn1c(=O)c(NCc2ccc(Cl)cc2)nc2ccncc21,-4.8,34.3*,47.8*,8.7,-1.0
SMILES,USP8 inh,USP30 inh,USP17 block,USP28 block,USP10 inh
CCc1ccccc1NC(=O)CC1C(=O)N(Cc2cccnc2)c2nc3ccccc3n21 (centres undefined),-0.2,-5.2,0.0,-7.7,-2.1
Cc1ccc(Nc2nc(O)c(CC(=O)Nc3ccc(C)cc3C)s2)cc1,45.9*,8.6,36.7*,-0.1,38.3*
Cc1cccc(CC(=O)N2CCN=C2SCc2ccccc2)c1,5.5,19.2,6.8,16.5,4.3
CCN1CCCC1CNc1nc(-c2ccc(OC)cc2)nc2ccccc12 (centres undefined),-13.2,-18.7,-14.0,-1.4,-4.3
O=C(Cn1c(Cc2ccccc2)nc2ccccc21)N1CCc2ccccc21,48.6*,32.4*,25.6,5.5,-2.8
O=c1cc(CNc2ccc(Br)cc2)nc2nc(-c3ccccc3)[nH]n12,45.3*,31.6*,81.9*,41.5*,-8.4
Cc1cc2n(n1)CC(C)(C(=O)NCc1ccc(Cl)cc1)N(c1ccc3c(c1)OCCO3)C2=O (centres undefined),7.3,-118.8,-0.1,28.0,-0.6
O=C(CCSCc1cccc(F)c1)NCc1ccc(F)cc1,15.0,25.6,7.3,17.1,-2.4
COc1ccc(-c2cc(C(=O)NC3CCCCCC3)[nH]n2)cc1S(=O)(=O)N(C)C,-17.4,3.2,51.2*,0.2,-0.1
COc1ccc2[nH]cc(CCNC(=O)C3CC3)c2c1,-16.4,-38.8,-16.3,-24.1,-2.6
COc1ccc(OC)c(C2c3c(oc4ccccc4c3=O)C(=O)N2c2nc3ccc(OC)cc3s2)c1 (centres undefined),-8.5,4.1,5.1,-0.2,3.4
N#Cc1ccc(N2CCC(C3CCCCCN3C(=O)Nc3ccccc3)CC2)nc1 (centres undefined),2.2,23.7,5.7,-4.2,7.5
O=C(Cn1c(=O)n(CCC(=O)N2CC=C(c3ccccc3)CC2)c(=O)c2ccccc21)NCc1ccco1,51.2*,27.7,63.4*,24.7,4.4
CC1(C)Cc2nc3sc4c(=O)n(CC(=O)NCc5ccccc5)cnc4c3cc2CO1,2.2,-6.3,53.5*,-0.8,6.0
CCOc1ccc(N2C(=O)c3ccccc3C2C(=O)NCc2ccccc2OC)cc1 (centres undefined),26.8,51.8*,34.5*,13.8,-3.3
COc1ccc(C(=O)N2CCC(c3nc4c(nnn4Cc4cc(C)ccc4C)c(=O)[nH]3)CC2)cc1,6.5,30.0*,36.3*,25.9,15.0
CCC(C(=O)N1CCc2cc(OC)c(OC)cc2C1COc1ccccc1OC)c1ccccc1 (centres undefined),58.9*,14.7,31.0*,3.9,4.6
COc1ccccc1NC(=O)N1CCCN(C(=O)c2cccs2)CC1,0.2,5.1,1.6,-11.5,-0.2
COc1ccc(C2CC(=O)C3=C(C2)Nc2ccccc2N(C(=O)c2ccccc2)C3c2ccc(C(C)(C)C)cc2)cc1 (centres undefined),7.1,-0.2,-3.0,4.5,8.8
Cc1ccc2nc(-c3cc4ccc(C)c(C)c4[nH]c3=O)c(NC3CCCC3)n2c1,3.1,-17.9,41.3*,-2.3,0.5
COc1cnc(CSc2nccc(C)n2)cc1OCC(=O)Nc1cc(C)ccc1C,-4.2,23.5,0.7,13.9,-2.7
Cc1nn2c(CNS(=O)(=O)Cc3c(F)cccc3Cl)c(C)nc2s1,-3.6,-1.2,-1.3,7.0,7.6
COc1ccc(N2CCN(CC(=O)Nc3nc4ccc(OC)cc4s3)CC2)cc1,-12.2,1.7,-6.5,-11.4,4.3
N#Cc1ccc(NC(=O)N2CCC(c3nc4c(nnn4Cc4ccc(F)cc4)c(=O)[nH]3)CC2)cc1,-0.6,30.4*,30.3*,29.1,10.6
CC1(C)OC(=O)[C@@]2(C)N[C@]1(C)C[C@@H]2C(=O)Nc1cccc2cccnc12,41.2*,-35.4,6.7,-8.3,-2.1
